Screens from PubChem.
An excerpt weighted towards active compounds, which were near 3.3% of everything screened.
KCC2 mod: modulators of human KCC2 chloride dependent transport | KCC2 cells, thallium flux FluoZin-2 fluorescence | AID 1456 | B-score of Tl+ flux slope (higher = more flux/activation; lower = inhibition) at 10 µM | hit rate 2.2% among 190,000;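 active means thallium flux slope and its plate-corrected score both differing from the plate sample mean at a set confidence after two filtering rounds, in either direction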;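 further: slope of fluorescence scaled to starting intensity during 10 to 20 s after thallium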
Calb FLC: affects C. albicans growth with fluconazole; C. albicans CaCi-2 (fluconazole-resistant clinical isolate) + fluconazole, Alamar Blue growth, 48 h; growth inhibition, % (no concentration beside the values); hit rate 0.57% among 300,000;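 active means growth inhibition above about 58% in most replicates, limit read from the data, passing the limit was not always enough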;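 further: all wells also contain fluconazole at 8 µg/ml as a sub-toxic cotreatment; 0% = median of DMSO wells and 100% = median of geldanamycin control wells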
H9c2 protect: modulators protecting cardiomyocytes from myocardial damage | H9c2 cardiomyocytes, H2O2 injury protection, ATPLite, 2 h | hit rate 0.63% among 360,000 | protection from H2O2 cell death, % at 20 µM | AID 588492;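 active means compounds giving at least 50% protection of heart cells from peroxide-induced death in the single-dose screen, raw or plate-pattern-corrected value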;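 further: 0% = DMSO wells with peroxide and 100% = DMSO wells without peroxide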
PHOSPHO1 block: inhibitors of human PHOSPHO1 phosphatase; Q8TCT1; recombinant PHOSPHO1, absorbance phosphatase assay; inhibition, % at 13.3 µM; hit rate 1.1% among 290,000; AID 1565; in the data active means inhibition above about 60%
Target sequence (Q8TCT1 whole entry, looked up): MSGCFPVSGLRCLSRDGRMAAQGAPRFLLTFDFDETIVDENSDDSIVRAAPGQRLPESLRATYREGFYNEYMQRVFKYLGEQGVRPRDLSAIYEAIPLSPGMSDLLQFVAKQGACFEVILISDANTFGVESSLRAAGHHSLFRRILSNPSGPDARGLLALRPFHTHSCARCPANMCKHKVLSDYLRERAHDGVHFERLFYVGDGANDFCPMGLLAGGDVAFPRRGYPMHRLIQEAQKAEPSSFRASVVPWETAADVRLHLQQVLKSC
Efflux pump inh: blocks antifungal efflux pumps in multiplex yeast assay; hit rate 0.44% among 330,000; S. cerevisiae Candida pump triplex, Nile Red efflux; inhibition, % at 10 µM;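 active means plate passing quality check with inhibition over a set limit, or well fluorescence over plate mean plus 4 SD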;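 further: Nile Red retained in pooled yeast measured as flow cytometry median fluorescence; 0% = buffer negative control and 100% = Enniatin B positive control; higher means more Nile Red kept so more efflux inhibition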
An asterisk follows results filed as active; . = no result shown.

SMILES	KCC2 mod	Calb FLC	H9c2 protect	PHOSPHO1 block	Efflux pump inh
O=c1c2c3c(sc2nc2n1CCCCC2)CCCC3	0.0573	-3.1	5.1	75.6*	0.0
CSc1nc(N)nc2c1ncn2CC(=O)N1CCN(Cc2c(C)cc(C)cc2C)CC1	.	.	-41.5	.	0.3
COc1ccc(S(=O)(=O)N2CCN(CC(=O)NC3CC3)CC2)cc1	.	3.3	0.0	61.6*	0.0
CN(C(=O)Cn1nc(C(=O)O)c2ccccc2c1=O)C1(C#N)CCCCC1	.	.	56.8*	.	-0.2
CC(=O)Nc1cc(-c2ccc(C(=O)NC3CC3)cc2)cn2c(-c3ccc(F)c(Cl)c3)cnc12	.	.	32.2	.	.
NC(=S)N/N=C\c1ccc(-c2cccc(Cl)c2Cl)o1	0.335	-7.2	-6.1	95.4*	-0.1
S=c1nc(C2CCCCC2)[nH]c2ccccc12	86.1*	-28.4	-12.5	-16.3	0.0
CC(=O)Nc1ccc(SC[C@H](CC(C)C)N2CCN(CC(C)C)CCC2=O)cc1	0.122	-2.7	-5.5	35.3	-0.2
CCN(CC)c1ccc(NC(=O)COC(=O)CCC(=O)c2ccc(F)cc2)cc1	-0.22	0.8	2.1	85.0*	-0.1
Cc1cc(OCC(O)CN2CCc3ccccc3C2)ccc1Cl (configuration not stated)	.	-6.4	-4.2	.	-0.1
CC(C)C(=O)N1CCN(c2ccccc2NC(=O)c2cccc3ccccc23)CC1	.	14.1	6.2	25.3	-0.3
Cc1cc(C)c2c(N)c(C(=O)N/N=C/c3ccccc3)sc2n1	0.375	3.6	27.3	31.6	0.1
CCCc1nn2c(=O)cc(COc3ccc(NC(=O)c4ccco4)cc3)nc2s1	.	-23.3	1.4	63.6*	-0.1
CC(C)CC(=O)N1CCN(Cc2ccc(Cl)cc2)CC1	.	5.1	-8.1	29.1	0.0
CC(C)(C)C(=O)NC(=S)NNC(=O)c1ccc(-c2ccccc2)cc1	86.6*	98.2*	30.2	-77.9	0.2
Cc1cccc(C(=O)NNC(=O)C2CCN(C(=O)OC(C)(C)C)CC2)c1	.	-16.3	3.8	-12.1	0.1
Cc1cccc(C(=O)NCC(=O)OCCOc2ccccc2Cl)c1	.	-4.1	5.9	.	-0.2
COc1ccc2[nH]c(=O)c(CN(Cc3ccco3)C(c3nnnn3Cc3ccccc3)C(C)C)cc2c1 (configuration not stated)	0.0903	13.1	51.0*	17.0	0.0
COc1cccc(-c2nnc(SCc3ccc(C#N)cc3)n2Cc2ccco2)c1	.	-5.0	-0.8	65.4*	0.1
O=C(Nc1ccccn1)c1ccc(S(=O)(=O)N2CCCCC2)cc1	.	-1.4	-12.6	.	-0.4
CCc1ccc(OCC(=O)NNC(=S)NC(=O)C2CC2)c(Br)c1	.	107.1*	21.6	-144.5	-0.1
Cc1ccc(S(=O)(=O)/N=C2/NC(=O)/C(=C\c3cc(Br)cc(Br)c3O)S2)cc1	.	122.9*	-1.1	2.8	0.3
Cc1ccc(C(=O)OCC(=O)Nc2cccc(S(=O)(=O)N3CCCCC3)c2)o1	.	.	-9.8	.	-0.1
COc1ccc(NC(=O)C2CC(=O)n3cnnc3S2)cc1 (configuration not stated)	0.55	-3.0	-31.7	103.8*	0.0
CCN1/C(=C\C=C2\C(=O)N(C)C(=S)N2C)Sc2ccccc21	-1.11	-2.6	-0.7	-18.3	0.0
SMILES	KCC2 mod	Calb FLC	H9c2 protect	PHOSPHO1 block	Efflux pump inh
CSc1nnc([C@@H]2CCCN2C(=O)OC(C)(C)C)o1	-0.936	-6.2	-0.8	-3.7	0.1
Cn1cc(Cl)c(/C(N)=N/OC(=O)c2ccccc2C(F)(F)F)n1	.	-7.7	2.9	33.4	0.0
O=c1[nH]c(-c2cccnc2)nc2ccccc12	-0.0308	37.8	47.0*	21.1	-0.1
O=C(N/N=C/c1cc(Br)ccc1O)c1ccncc1	-1.89	-18.2	30.4	23.9	-0.2
O=C(CCC(=O)NC1CCCCC1)Nc1cccnc1	.	-2.4	1.3	25.3	-0.1
Cc1ccc(C(=O)NCc2ccccn2)cc1S(=O)(=O)N1CCCCC1	.	-5.0	13.2	8.2	-0.1
CC(=O)C1=C(C)NC(SCC(=O)c2ccc(Cl)c(Cl)c2)=C(C#N)C1c1ccco1 (configuration not stated)	.	7.4	16.5	75.6*	-0.1
O=C(O)c1cc(Br)ccc1NS(=O)(=O)c1cccc2nsnc12	.	16.0	8.6	9.7	0.0
CC(C)NC(=O)C(=O)NCCC1CCCCN1S(=O)(=O)c1cccs1 (configuration not stated)	.	-19.7	1.7	.	0.0
CCOC(=O)C1=C(CSc2nc3c(cc2C#N)CN(C)CC3)OC(N)=C(C#N)C1c1ccc(F)cc1 (configuration not stated)	0.144	-6.9	12.7	66.6*	0.2
Cc1ccc(C2=NN(CC(=O)NCc3cccnc3)C(=O)CC2)cc1	-0.165	10.7	.	4.1	-9.9
COCCn1c(=S)[nH]c2ncccc2c1=O	1.9	-10.3	-1.3	42.4	0.0
COc1cc(C=NO)nc(-c2ccccn2)c1	.	.	55.6*	.	.
CN(C)C(=O)/C=C\c1cn(-c2ccccc2)nc1-c1ccc2c(c1)OCCO2	-0.829	45.3	51.7*	20.6	0.1
FC(F)(F)c1cccc(CC2CN(Cc3ccccc3)Cc3ccccc3N2c2cc(Cl)cc(Cl)c2)c1 (configuration not stated)	.	.	-6.7	.	.
O=C(Nc1ncc([N+](=O)[O-])s1)c1ccccc1Br	.	72.0	-15.0	-0.8	-0.1
CC12CCC(C(=O)N(CSC(=S)N/N=C\c3ccccc3O)C1=O)C2(C)C (configuration not stated)	12.7*	3.7	52.5*	8.2	0.1
N#Cc1c(N)sc(=S)c2c1CCCC2	-0.0338	7.6	5.9	99.1*	0.0
CCOc1ccc(CCNC(=O)c2ccc(NC3=NC4CS(=O)(=O)CC4S3)cc2)cc1 (configuration not stated)	.	-2.0	0.0	36.8	0.0
Clc1ccc(Cl)c(-c2nn3c(Cn4cnc5ccccc54)nnc3s2)c1	-0.537	-13.6	2.9	.	0.0
C=CCn1cnc2c(c1=O)c1nc3ccccc3nc1n2/N=C/c1cccc(OC)c1OC	.	.	73.6*	1.7	0.3
Cc1cc(C)nc(NC(=NCc2ccc3c(c2)OCO3)NC(=O)Nc2ccccc2)n1	-0.0132	122.0*	-1.7	4.7	0.0
CCc1nnc(NC(=O)CCC(=O)N2CCN(Cc3ccccc3)CC2)s1	.	-3.7	15.4	11.4	0.1
COc1ccc(Nc2nc(-c3sc(NC(C)=O)nc3C)cs2)cc1	-2.52	-5.7	.	73.1*	-0.1
Cc1ccc(S(=O)(=O)N2CCCC2)cc1C(=O)NCC(C)(C)N1CCOCC1	.	.	2.5	.	0.4
SMILES	KCC2 mod	Calb FLC	H9c2 protect	PHOSPHO1 block	Efflux pump inh
O=C(CCc1nc2ccccc2c(=O)[nH]1)Nc1cccc(S(=O)(=O)N2CCCCC2)c1	.	-2.5	26.4	.	0.0
Cc1ccc(-c2n[nH]c(=S)c3ccccc23)cc1S(=O)(=O)NCC1CCCO1 (configuration not stated)	.	57.4	12.1	-106.9	0.0
C=CCn1c(COc2cccc(C)c2)nnc1SCC(=O)NC(=O)NCc1ccco1	-1.05	5.5	0.6	2.9	0.1
O=C(CSc1ccc(-c2ccccn2)nn1)Nc1cccc(F)c1	.	-12.2	47.1	61.0*	0.0
O=C1C=C(N2CCN(c3ccccn3)CC2)C(=O)c2c(O)ccc(O)c21	.	.	-14.6	.	.
Cc1ccc(C(=O)N/N=C/c2c(O)ccc3ccccc23)cn1	.	88.8*	31.0	37.1	0.1
O=[N+]([O-])c1cc([N+](=O)[O-])c2cc(-c3cccnc3)[nH]c2c1	.	15.0	5.3	.	0.1
